In PMC11006913:
Positions count from the first letter of the chain named.

Tests used:
Assay in all cases: PBM; 200 nM protein, PBS
Details in all cases: dsDNA, one strand shown
VENTX [1] = molecular target: T1, VENTX (Homo sapiens, UniProt O95231 78-163, R121Q)
T1 sequence: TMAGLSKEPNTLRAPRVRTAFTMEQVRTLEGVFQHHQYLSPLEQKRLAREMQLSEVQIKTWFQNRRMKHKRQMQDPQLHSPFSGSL

VENTX [2] = molecular target: T2, VENTX (Homo sapiens, UniProt O95231 78-163)
T2 sequence: T1 sequence with Q44R

VENTX [3] = molecular target: T3, VENTX (Homo sapiens, UniProt O95231 78-163, Y115F)
T3 sequence: T1 sequence with Y38F, Q44R

ALX3 [4] = molecular target: ALX3 (Homo sapiens, UniProt O95076 139-225, N203Q)
Sequence of ALX3 (Homo sapiens, UniProt O95076 139-225, N203Q) (O95076 139-225 N203Q): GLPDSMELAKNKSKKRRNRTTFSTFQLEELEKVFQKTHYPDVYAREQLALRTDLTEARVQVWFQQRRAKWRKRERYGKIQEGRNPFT

ALX3 [5] = molecular target: ALX3 (Homo sapiens, UniProt O95076 139-225)
Sequence of ALX3 (Homo sapiens, UniProt O95076 139-225) (O95076 139-225): as the sequence (O95076 139-225 N203Q) above, with Q65N counted along it

VAX1 [6] = molecular target: VAX1 (Homo sapiens, UniProt Q5SQQ9 86-172)
Sequence of VAX1 (Homo sapiens, UniProt Q5SQQ9 86-172) (Q5SQQ9 86-172): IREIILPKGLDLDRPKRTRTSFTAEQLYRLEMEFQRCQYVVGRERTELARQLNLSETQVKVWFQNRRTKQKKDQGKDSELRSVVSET

ALX3 [7] = molecular target: ALX3 (Homo sapiens, UniProt O95076 139-225, L168Q)
Sequence of ALX3 (Homo sapiens, UniProt O95076 139-225, L168Q) (O95076 139-225 L168Q): as the sequence (O95076 139-225 N203Q) above, with L30Q, Q65N counted along it

ALX3 [8] = molecular target: ALX3 (Homo sapiens, UniProt O95076 139-225, L168V)
Sequence of ALX3 (Homo sapiens, UniProt O95076 139-225, L168V) (O95076 139-225 L168V): as the sequence (O95076 139-225 N203Q) above, with L30V, Q65N counted along it

VAX1 [9] = molecular target: VAX1 (Homo sapiens, UniProt Q5SQQ9 86-172, T142I)
Sequence of VAX1 (Homo sapiens, UniProt Q5SQQ9 86-172, T142I) (Q5SQQ9 86-172 T142I): as the sequence (Q5SQQ9 86-172) above, with T57I counted along it

ALX3 [10] = molecular target: ALX3 (Homo sapiens, UniProt O95076 139-225, N203S)
Sequence of ALX3 (Homo sapiens, UniProt O95076 139-225, N203S) (O95076 139-225 N203S): as the sequence (O95076 139-225 N203Q) above, with Q65S counted along it

VAX1 [11] = molecular target: VAX1 (Homo sapiens, UniProt Q5SQQ9 86-172, K157R)
Sequence of VAX1 (Homo sapiens, UniProt Q5SQQ9 86-172, K157R) (Q5SQQ9 86-172 K157R): as the sequence (Q5SQQ9 86-172) above, with K72R counted along it

PAX4 [12] = molecular target: T4, PAX4 (Homo sapiens, UniProt O43316 9-242, F177V)
T4 sequence: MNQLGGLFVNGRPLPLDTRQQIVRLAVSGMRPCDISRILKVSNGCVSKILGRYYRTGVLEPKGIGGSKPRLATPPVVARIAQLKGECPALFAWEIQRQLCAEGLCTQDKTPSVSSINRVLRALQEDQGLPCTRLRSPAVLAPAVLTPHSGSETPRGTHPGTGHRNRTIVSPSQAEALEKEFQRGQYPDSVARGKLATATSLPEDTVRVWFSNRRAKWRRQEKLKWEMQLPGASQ

PAX4 [13] = molecular target: T5, PAX4 (Homo sapiens, UniProt O43316 9-242, R227W)
T5 sequence: T4 sequence with V169F, R219W

HOXB9 = HOXB9 (Homo sapiens, UniProt P17482 171-250, T197M)
Sequence of HOXB9 (P17482 171-250 T197M): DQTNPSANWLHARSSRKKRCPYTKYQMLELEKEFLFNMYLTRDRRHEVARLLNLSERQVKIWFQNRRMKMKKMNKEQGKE

HOXC9 [14] = molecular target: HOXC9 (Homo sapiens, UniProt P31274 178-260, K195R)
Sequence of HOXC9 (Homo sapiens, UniProt P31274 178-260, K195R) (P31274 178-260 K195R): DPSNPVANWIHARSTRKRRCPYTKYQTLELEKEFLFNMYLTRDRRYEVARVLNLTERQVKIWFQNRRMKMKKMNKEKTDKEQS

HOXA7 [15] = molecular target: HOXA7 (Homo sapiens, UniProt P31268 116-202)
Sequence of HOXA7 (Homo sapiens, UniProt P31268 116-202) (P31268 116-202): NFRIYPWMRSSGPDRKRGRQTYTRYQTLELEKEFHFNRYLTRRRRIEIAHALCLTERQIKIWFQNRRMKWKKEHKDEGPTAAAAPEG

PAX4 [16] = molecular target: T6, PAX4 (Homo sapiens, UniProt O43316 9-242, R200K)
T6 sequence: T4 sequence with V169F, R192K

PRRX1 [17] = molecular target: PRRX1 (Homo sapiens, UniProt P54821 80-166, F113S)
Sequence of PRRX1 (Homo sapiens, UniProt P54821 80-166, F113S) (P54821 80-166 F113S): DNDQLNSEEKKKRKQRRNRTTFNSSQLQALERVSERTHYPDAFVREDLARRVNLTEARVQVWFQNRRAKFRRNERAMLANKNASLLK

PAX4 [18] = molecular target: T7, PAX4 (Homo sapiens, UniProt O43316 9-242)
T7 sequence: T4 sequence with V169F

HOXB6 [19] = molecular target: HOXB6 (Homo sapiens, UniProt P17509 132-218, K202E)
Sequence of HOXB6 (Homo sapiens, UniProt P17509 132-218, K202E) (P17509 132-218 K202E): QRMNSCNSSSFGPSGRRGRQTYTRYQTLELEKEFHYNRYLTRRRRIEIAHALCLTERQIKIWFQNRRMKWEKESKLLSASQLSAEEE

PAX4 [20] = molecular target: T8, PAX4 (Homo sapiens, UniProt O43316 9-242, R200Q)
T8 sequence: T4 sequence with V169F, R192Q

HOXC10 = HOXC10 (Homo sapiens, UniProt Q9NYD6 254-340, K271E)
Sequence of HOXC10 (Q9NYD6 254-340 K271E): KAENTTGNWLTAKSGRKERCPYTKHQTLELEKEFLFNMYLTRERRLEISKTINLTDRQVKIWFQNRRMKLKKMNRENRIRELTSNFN

PAX4 [21] = molecular target: T9, PAX4 (Homo sapiens, UniProt O43316 9-242, F177Y)
T9 sequence: T4 sequence with V169Y

HOXC9 [22] = molecular target: HOXC9 (Homo sapiens, UniProt P31274 178-260, R222W)
Sequence of HOXC9 (Homo sapiens, UniProt P31274 178-260, R222W) (P31274 178-260 R222W): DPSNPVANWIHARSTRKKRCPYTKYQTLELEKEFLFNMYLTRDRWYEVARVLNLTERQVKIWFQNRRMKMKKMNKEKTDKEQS

HESX1 = HESX1 (Homo sapiens, UniProt Q9UBX0 95-180, F115L)
Sequence of HESX1 (Q9UBX0 95-180 F115L): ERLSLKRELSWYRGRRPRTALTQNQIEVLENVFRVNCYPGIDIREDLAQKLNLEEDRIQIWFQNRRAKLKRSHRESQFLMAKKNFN

HOXA7 [23] = molecular target: HOXA7 (Homo sapiens, UniProt P31268 116-202, W177C)
Sequence of HOXA7 (Homo sapiens, UniProt P31268 116-202, W177C) (P31268 116-202 W177C): as the sequence (P31268 116-202) above, with W62C counted along it

HOXA4 = HOXA4 (Homo sapiens, UniProt Q00056 201-287, W262F)
Sequence of HOXA4 (Q00056 201-287 W262F): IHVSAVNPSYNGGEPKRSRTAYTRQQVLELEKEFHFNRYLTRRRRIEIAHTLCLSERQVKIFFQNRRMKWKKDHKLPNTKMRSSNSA

PRRX1 [24] = molecular target: PRRX1 (Homo sapiens, UniProt P54821 80-166)
Sequence of PRRX1 (Homo sapiens, UniProt P54821 80-166) (P54821 80-166): as the sequence (P54821 80-166 F113S) above, with S34F counted along it

HOXB6 [25] = molecular target: HOXB6 (Homo sapiens, UniProt P17509 132-218)
Sequence of HOXB6 (Homo sapiens, UniProt P17509 132-218) (P17509 132-218): as the sequence (P17509 132-218 K202E) above, with E71K counted along it

## CGGCGTGC
VENTX [1]
  binding signal: 8.01 upbm affinity estimate (log intensity, higher = more binding, comparable within an allelic series)
VENTX [2]
  binding signal: 7.84 upbm affinity estimate (log intensity, higher = more binding, comparable within an allelic series)
VENTX [3]
  binding signal: 8.12 upbm affinity estimate (log intensity, higher = more binding, comparable within an allelic series)
ALX3 [4]
  binding signal: 7.7 upbm affinity estimate (log intensity, higher = more binding, comparable within an allelic series)
ALX3 [5]
  binding signal: 7.74 upbm affinity estimate (log intensity, higher = more binding, comparable within an allelic series)
VAX1 [6]
  binding signal: 7.08 upbm affinity estimate (log intensity, higher = more binding, comparable within an allelic series)
ALX3 [7]
  binding signal: 7.73 upbm affinity estimate (log intensity, higher = more binding, comparable within an allelic series)
ALX3 [8]
  binding signal: 7.75 upbm affinity estimate (log intensity, higher = more binding, comparable within an allelic series)
VAX1 [9]
  binding signal: 7.28 upbm affinity estimate (log intensity, higher = more binding, comparable within an allelic series)
ALX3 [10]
  binding signal: 7.71 upbm affinity estimate (log intensity, higher = more binding, comparable within an allelic series)
VAX1 [11]
  binding signal: 7.16 upbm affinity estimate (log intensity, higher = more binding, comparable within an allelic series)

## ACATATTA
VENTX [1]
  binding signal: 10.6 upbm affinity estimate (log intensity, higher = more binding, comparable within an allelic series)
VENTX [2]
  binding signal: 11.3 upbm affinity estimate (log intensity, higher = more binding, comparable within an allelic series)
VENTX [3]
  binding signal: 10.4 upbm affinity estimate (log intensity, higher = more binding, comparable within an allelic series)
ALX3 [4]
  binding signal: 8.55 upbm affinity estimate (log intensity, higher = more binding, comparable within an allelic series)
PAX4 [12]
  binding signal: 10.8 upbm affinity estimate (log intensity, higher = more binding, comparable within an allelic series)
PAX4 [13]
  binding signal: 11 upbm affinity estimate (log intensity, higher = more binding, comparable within an allelic series)

## ATTATAAT
HOXB9
  binding signal: 10.2 upbm affinity estimate (log intensity, higher = more binding, comparable within an allelic series)
HOXC9 [14]
  binding signal: 12.5 upbm affinity estimate (log intensity, higher = more binding, comparable within an allelic series)
HOXA7 [15]
  binding signal: 11.3 upbm affinity estimate (log intensity, higher = more binding, comparable within an allelic series)
PAX4 [16]
  binding signal: 11.8 upbm affinity estimate (log intensity, higher = more binding, comparable within an allelic series)
PRRX1 [17]
  binding signal: 11.3 upbm affinity estimate (log intensity, higher = more binding, comparable within an allelic series)
PAX4 [18]
  binding signal: 12.2 upbm affinity estimate (log intensity, higher = more binding, comparable within an allelic series)
HOXB6 [19]
  binding signal: 10.1 upbm affinity estimate (log intensity, higher = more binding, comparable within an allelic series)
PAX4 [20]
  binding signal: 12 upbm affinity estimate (log intensity, higher = more binding, comparable within an allelic series)
PAX4 [12]
  binding signal: 10.8 upbm affinity estimate (log intensity, higher = more binding, comparable within an allelic series)
HOXC10
  binding signal: 11.8 upbm affinity estimate (log intensity, higher = more binding, comparable within an allelic series)
PAX4 [21]
  binding signal: 11.1 upbm affinity estimate (log intensity, higher = more binding, comparable within an allelic series)
HOXC9 [22]
  binding signal: 11.1 upbm affinity estimate (log intensity, higher = more binding, comparable within an allelic series)
HESX1
  binding signal: 7.83 upbm affinity estimate (log intensity, higher = more binding, comparable within an allelic series)
PAX4 [13]
  binding signal: 11 upbm affinity estimate (log intensity, higher = more binding, comparable within an allelic series)
HOXA7 [23]
  binding signal: 8.94 upbm affinity estimate (log intensity, higher = more binding, comparable within an allelic series)
HOXA4
  binding signal: 11.4 upbm affinity estimate (log intensity, higher = more binding, comparable within an allelic series)
PRRX1 [24]
  binding signal: 13.3 upbm affinity estimate (log intensity, higher = more binding, comparable within an allelic series)
HOXB6 [25]
  binding signal: 11.8 upbm affinity estimate (log intensity, higher = more binding, comparable within an allelic series)

## CCGATTAC
VENTX [1]
  binding signal: 10.3 upbm affinity estimate (log intensity, higher = more binding, comparable within an allelic series)
PRRX1 [17]
  binding signal: 9.76 upbm affinity estimate (log intensity, higher = more binding, comparable within an allelic series)
VENTX [3]
  binding signal: 10.4 upbm affinity estimate (log intensity, higher = more binding, comparable within an allelic series)
PRRX1 [24]
  binding signal: 11.8 upbm affinity estimate (log intensity, higher = more binding, comparable within an allelic series)

## CCCGATTA
VENTX [1]
  binding signal: 10.4 upbm affinity estimate (log intensity, higher = more binding, comparable within an allelic series)
VENTX [3]
  binding signal: 10.6 upbm affinity estimate (log intensity, higher = more binding, comparable within an allelic series)
